# PubChem BioAssay AID778 (Sanford-Burnham Center for Chemical Genomics, 2007)
# About 20,000 (21%) of roughly 96,000 compounds were called active. Only a sample is shown. A number with no mark means an inactive call.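 How the source made its calls: active means CYP2C19 inhibition above a set limit at 5 µM in the primary screen (cut at about 50% in these data); inactive means the rest.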
# Target: Cytochrome P450 2C19 (Homo sapiens) (UniProt P33261)
# Experiment: blockers of cytochrome P450 2C19 activity – biochemical, luminescence, ADME assay, primary screen (AID 778);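 further: plate controls were negative control wells for no effect and 2.5 mM tranylcypromine positive control for full effect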
# Details: CYP2C19 Supersomes, luciferin-H EGE luminescence, 30 min; at 5 µM; hits give high values
# Chain of Cytochrome P450 2C19 (Homo sapiens) (P33261 whole entry, looked up): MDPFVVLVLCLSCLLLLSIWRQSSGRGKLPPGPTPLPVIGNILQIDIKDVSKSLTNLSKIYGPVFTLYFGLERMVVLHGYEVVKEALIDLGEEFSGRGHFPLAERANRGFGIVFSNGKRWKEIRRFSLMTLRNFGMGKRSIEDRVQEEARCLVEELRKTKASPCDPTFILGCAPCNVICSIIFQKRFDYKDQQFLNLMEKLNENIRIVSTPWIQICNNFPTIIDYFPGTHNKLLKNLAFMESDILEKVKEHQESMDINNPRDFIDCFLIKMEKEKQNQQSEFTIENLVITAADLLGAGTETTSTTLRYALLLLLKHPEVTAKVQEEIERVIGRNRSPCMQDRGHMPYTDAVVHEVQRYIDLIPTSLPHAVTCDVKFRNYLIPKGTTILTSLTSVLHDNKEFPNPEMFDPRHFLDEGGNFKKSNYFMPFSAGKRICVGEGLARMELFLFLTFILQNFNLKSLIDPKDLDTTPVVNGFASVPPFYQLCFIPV
row,Compound,inhibition
1,Cc1ccnc(-n2sc3ccccc3c2=O)n1,9.8%
2,C/C(=C\C(=O)c1ccccc1)Nc1cccc(O)c1,10.3%
3,Cc1ccc(NC2(C#N)C(=O)Nc3ccccc32)cc1 (configuration not stated),60.3% (active)
4,CCOC(=O)C1=C(O)CSC1=Nc1cccc(Cl)c1,9.1%
5,COc1ccccc1NC(=O)c1ccc2nc(N3C(=O)CCC3=O)sc2c1,13.6%
6,O=C(Cn1ccc([N+](=O)[O-])n1)NCc1cccs1,0.6%
7,COc1ccccc1N=C(C)C1=C(O)COC1=O,27.5%
8,O=C(Nc1ccccc1C(=O)N1CCOCC1)C1CCC(=O)N1C1CCCC1 (configuration not stated),-12.6%
9,CCOc1c2ccc(C(=O)NC3CCCc4ccccc43)cc2nn1CC (configuration not stated),29.9%
10,CCCCCN1CC(O)=C(c2nc(-c3ccc(Cl)cc3)cs2)C1=N,7.1%
11,CCOc1ccc(C(=O)Nc2ccncc2)cc1,97.9% (active)
12,Cc1ccc(S(=O)(=O)N2CCOCC2)cc1C(=O)NCc1ccc(F)cc1,15.3%
13,CCOC(=O)C1=C(C)NC(C)=C(C(=O)OCC)C1C1=COCCO1,88.8% (active)
14,Cc1noc(C)c1C(=O)N1CCOCC1,-2.1%
15,COC(=O)[C@H](Cc1ccccc1)NC(=O)N1CC(C)OC(C)C1 (some centres not stated),8.3%
16,CCOC(=O)CSc1nnc(CNC(=O)c2cccs2)n1-c1cc(OC)ccc1OC,58.2% (active)
17,COc1ccc(C)cc1N(C)C(=O)c1coc(=O)c2ccccc12,15.5%
18,CC(C)c1nc2oc3c(N4CCN(C)CC4)ncnc3c2c2c1CCC2,22.2%
19,Cc1nc2ccc(NC(=O)C(F)(F)F)cc2o1,19.3%
20,O=C1NC(Nc2nc3ccccc3s2)(C(F)(F)F)C(=O)N1C1CCCCC1 (configuration not stated),68.9% (active)
21,Clc1ccc(-c2cc(COc3ccccc3)no2)cc1Cl,10.4%
22,COC(=O)Cc1nc2ccccc2[nH]1,3%
23,COc1ccc(NS(=O)(=O)c2ccc(NC(C)=O)cc2)cc1OC,43.3%
24,CN=C1SC(C(=O)O)CC(=O)N1C (configuration not stated),-3.4%
25,COc1ccc(Nc2nc(Cl)nc(NCc3ccco3)n2)cc1,4%
26,O=C(Nc1ccc(Sc2ccc(Br)cc2)cc1)c1ccco1,6.9%

row,Compound,inhibition
1,CC1CCCC(NC(=O)CN2CCN(Cc3ccc(Cl)cc3)C2=O)C1C (configuration not stated),18.3%
2,CCOC(=O)C1Sc2[nH]c(=O)sc2C(c2ccc(Cl)cc2)C1C(=O)OCC (configuration not stated),24.6%
3,O=c1c2ccccc2nc(N/N=C/c2ccccc2)n1O,-14.2%
4,C=CCn1c(CC(=O)Nc2cccc(OC)c2)nnc1SCC(=O)NC1CCCCC1,-6%
5,COc1ccc(C(=O)CN(C(=O)c2ccc(Cl)cc2)N2C(=O)c3ccccc3C2=O)cc1,36%
6,O=C(c1cccc(C(=O)N2CCN(c3ccc(F)cc3)CC2)c1)N1CCN(c2ccc(F)cc2)CC1,81.8% (active)
7,COc1cccc(-c2nn(C)c3sc(C(=O)N4CCN(c5ccccc5)CC4)cc23)c1,23.7%
8,COC(=O)c1ccc(Oc2nc(Nc3ccc(F)cc3)nc(N3CCCC3)n2)cc1,32.3%
9,Cc1ccc(C2CC(c3cccc(Br)c3)n3nc(N)nc3N2)cc1 (configuration not stated),21.7%
10,CCCCOC(=O)Cn1c(=N)n(CCN(CC)CC)c2ccccc21,-29.6%
11,O=C(CSCc1ccc([N+](=O)[O-])cc1)Nc1cccc(C(=O)Nc2ccccc2C(=O)O)c1,14.5%
12,CCOc1nnc(C)c2c(C)n(-c3cccc(Cl)c3)nc12,45.7%
13,c1csc(-c2nc(-c3ccncc3)no2)c1,72.2% (active)
14,COc1ccc2c(c1)OC(O)(C(F)(F)C(F)F)CC2=O (configuration not stated),47.3%
15,CCCCNC(=O)CCNC(=O)c1ccc(C(C)(C)C)cc1,31.5%
16,Cc1ccc(C(=O)NCC(=O)O)cc1S(=O)(=O)N1CCCCC1,-12.8%
17,O=C(Cn1nc(Cc2cccnc2)c2ccccc2c1=O)NCC1COc2ccccc2O1 (configuration not stated),36.1%
18,Cn1c2c(c(=O)n(C)c1=O)[C@@H]1c3c(ccc4ccccc34)OC[C@@H]1CO2,33.8%
19,NC(=O)Cn1c(=O)oc2ccccc21,-6.4%
20,Cc1ccc(-n2nc3c(c2NC(=O)c2ccc4c(c2)OCO4)CSC3)c(C)c1,3.6%
21,Cc1nnc(NC2=NCCCCC2)o1,-3.5%
22,NC(=O)c1c(NC(=O)CSc2nnc(-c3ccco3)n2N)sc2c1CCCC2,33.7%
23,COc1ccc(S(=O)(=O)Nc2ccc(S(=O)(=O)N3CCCCC3)cc2)cc1OC,52.3% (active)
24,O=C1c2ccccc2C(=O)N1Cc1cc(-c2ccccc2Cl)no1,37.2%
25,COc1ccccc1N(C(=O)Cn1nnc2ccccc21)C(C(=O)NCc1ccco1)c1ccc(C)o1 (configuration not stated),68% (active)
26,CCOC(=O)c1[nH]c2ccc(C)cc2c1N=C(C)N(C)C,-13%

row,Compound,inhibition
1,N#CCCn1cnc2ccccc21,1.7%
2,N=c1n(Cc2ccc(Cl)cc2)c2ccccc2n1CC(O)c1ccco1 (configuration not stated),83.1% (active)
3,CC1OC2C(OC1C)N(S(C)(=O)=O)CCN2S(C)(=O)=O (configuration not stated),-4.8%
4,CCOC(=O)N1CCN(Cc2nc(N)nc(Nc3ccc(C)cc3)n2)CC1,36.2%
5,COCCNC(=O)Cn1cc2c(n1)CCCCC2,-6.8%
6,COc1ccccc1-c1nnc(SCC(=O)N2CC(C)CC(C)C2)o1 (configuration not stated),49.2%
7,COc1cccc(Oc2ccc(N)cc2)c1,64.1% (active)
8,Cc1cc(C)c2[nH]c(=O)c(C(c3nnnn3Cc3ccc4c(c3)OCO4)N3CCCC3)cc2c1 (configuration not stated),68.4% (active)
9,COC(=O)c1ccc(Sc2ccc(F)cc2)c(N)c1,94.3% (active)
10,CCCC(CCC(=O)OC)(C(=O)OCC)c1csc(N)n1 (configuration not stated),73.6% (active)
11,COC(=O)c1nc(NC(=O)c2ccccc2)n[nH]1,1.9%
12,CCN(CC)CCn1c2ccc(Cl)cc2c2nc(C)sc21,49.4%
13,COc1ccc(S(=O)(=O)Nc2ccc3oc(C)c(C(C)=O)c3c2)cc1,67.4% (active)
14,O=C(c1ccco1)N1CCN(CC(=O)N(C2CCCCC2)C2CCS(=O)(=O)C2)CC1 (configuration not stated),-21.3%
15,Cc1ccc(CNC(=O)C2CC(=O)N(C3CCCCCCC3)C2)cc1 (configuration not stated),-2.5%
16,Cc1ccsc1C(=O)OCC(=O)c1cc(C)n(CC2CCCO2)c1C (configuration not stated),54.4% (active)
17,O=C(NC12CC3CC(CC(C3)C1)C2)N1CCCC(CO)C1 (configuration not stated),6.5%
18,Cc1ccc(-n2ncc3c(=O)n(-c4ccc(C)c(C)c4)c(-c4ccco4)nc32)cc1,30.9%
19,CCCOc1ccc(C2NC(=O)NC(c3ccccc3)=C2C(C)=O)cc1OCC (configuration not stated),11%
20,CC1(c2ccccc2Cl)NC(=O)N(CC(=O)NC(=O)NCc2ccco2)C1=O (configuration not stated),22.5%
21,CCOC(=O)c1ccc(NC(=O)CSc2ncccn2)cc1,26.9%
22,FC(F)(F)c1cc(C(F)(F)F)c2ccc(N3CCN(c4ccccc4)CC3)nc2n1,-3.4%
23,Cc1ccc(S(=O)(=O)N2CCC(C(=O)N[C@@H](C)C(=O)NCc3ccccc3)CC2)cc1,6%
24,Nn1cnnc1N/N=C/c1cc([N+](=O)[O-])c(Cl)cc1Cl,15.9%
25,Cc1ccc(C(=O)NC2CCN(C(=O)N3CCOCC3)CC2)cc1,-1.3%
26,Cc1ccc(S(=O)(=O)NCCSC(C)(C)C)cc1,11.6%

row,Compound,inhibition
1,O=C(Cn1cncn1)N/N=C/c1c2ccccc2cc2ccccc12,80% (active)
2,CCC12CN3CC(CC)(CN(C1)C31C(=O)N(C)c3ccc(C)cc31)C2=O (configuration not stated),15.6%
3,CCCN1Cc2cccc(C(=O)Nc3ccc(S(=O)(=O)N4CCCCCC4)cc3)c2C1=O,18.8%
4,O=C(Cn1[nH]c(=O)c2ccccc2c1=O)Nc1cccc(-c2nnc3n2CCCCC3)c1,25.7%
5,CC(=NC1CCN(Cc2ccccc2)CC1)c1c(O)[nH]c(=O)[nH]c1=O,-7.4%
6,O=c1[nH]nc(CSCc2ccccc2Cl)[nH]1,1.4%
7,CCOCCOC(=O)C1=C(C)N(C)C(=O)NC1c1ccccc1F (configuration not stated),47.5%
8,CCCCCCC(=O)Nc1nc(C)c(-c2csc(Nc3cccc(OC)c3)n2)s1,-4.8%
9,COc1ccc(/C=N/Nc2nc3ccccc3o2)cc1OC,-0.5%
10,O=C(NCc1ccc2c(c1)OCO2)c1ccc2c(c1)C(=O)N(CC1CCCO1)C2=O (configuration not stated),-1.9%
11,Cc1cc(NC(=O)CN2CCCC(C)C2)n(-c2nc3ccccc3s2)n1 (configuration not stated),-3.6%
12,Cc1cc(=O)[nH]c(SCc2cccc(F)c2)n1,7%
13,Cc1cc(C)nc(N(C#N)CC(=O)Nc2ccccc2)n1,-2.6%
14,CC(C)OC(=O)c1cc(NC(=O)C2C3CCC(O3)C2C(=O)O)cc(C(=O)OC(C)C)c1 (configuration not stated),77.9% (active)
15,Cc1c2cn[nH]c(=O)c2c(C)n1Cc1ccc(F)cc1,48.3%
16,COC(=O)c1ccc(OCC(=O)NC(C)(C)C)cc1,67.1% (active)
17,Cc1ccc(NC(=O)NCC(c2cccnc2)N2CCOCC2)cc1 (configuration not stated),-7.8%
18,CCOC(=O)Cc1csc(NC(=O)CN(C)S(=O)(=O)c2ccc3c(c2)CCC(=O)N3)n1,-17.1%
19,C=CCn1c(SCc2csc(C)n2)nc2scc(-c3ccc(C)o3)c2c1=O,16.7%
20,Cc1ccccc1C(OCC(O)CN1CCCCC1CCO)c1ccccc1 (configuration not stated),18%
21,COc1ccc(S(=O)(=O)N2CCCC(C(=O)Nc3ccc(NC(=O)c4ccccn4)cc3)C2)cc1 (configuration not stated),20.8%
22,CCOc1ccc(S(=O)(=O)N(CC(=O)O)c2ccccc2)cc1,2.3%
23,C=CCn1c(SCc2c(C)noc2C)nc2sc3c(c2c1=O)CCC(C)C3 (configuration not stated),29%
24,CCc1cc(=O)oc2cc(C)cc(OC(C)C(=O)O)c12 (configuration not stated),-4.4%
